Reference: PubChem BioAssay AID1159580 (chemical genetic matrix, 2015)
About 2,000 (36%) of roughly 5,500 compounds were called active. Roughly 18% stayed inconclusive and do not appear here. No stated cut-off is given here; in the data, active means normalized growth mostly below about 0.91 (no sharp cut-off); inconclusive means no clear call, values can overlap the other calls; inactive means mostly above about 0.92. Some of the results follow.

Test: chemical genetic growth profiling, strain panel (AID 1159580);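 further: tested at 20 µM; growth read once vehicle control cultures reached saturation at 30 °C; 1 = growth at the plate median or of vehicle wells; lower values mean less growth of the strain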
Settings: S. cerevisiae deletion strains, growth OD

Measured: normalized growth

CC(C)Cc1ccc(C(C)C(=O)Nc2nn(C)c3ccccc23)cc1 (stereo not given)
inactive: locus YAR019C, strain CDC15, active compounds read low 0.993 | locus YBL105C, strain PKC1, active compounds read low 0.986 | locus YBR135W, strain CKS1, active compounds read low 0.974 | locus YBR136W, strain MEC1, active compounds read low 0.99 | locus YBR160W, strain CDC28, active compounds read low 0.984 | locus YDL017W, strain CDC7, active compounds read low 0.967 | locus YDL028C, strain MPS1, active compounds read low 0.997 | locus YDL101C, strain DUN1, active compounds read low 0.993 | locus YDL108W, strain KIN28, active compounds read low 0.992 | locus YDL132W, strain cdc53, active compounds read low 0.998 | locus YDL214C, strain PRR2, active compounds read low 0.931 | locus YDR054C, strain cdc34, active compounds read low 0.968 | locus YDR226W, strain ADK1, active compounds read low 0.991 | locus YDR477W, strain SNF1, active compounds read low 0.932 | locus YER123W, strain YCK3, active compounds read low 0.922 | locus YER133W, strain GLC7, active compounds read low 0.945 | locus YFL009W, strain cdc4, active compounds read low 0.985 | locus YFL029C, strain CAK1, active compounds read low 0.994 | locus YFR003C, strain YPI1, active compounds read low 0.993 | locus YFR019W, strain FAB1, active compounds read low 0.962 | locus YFR028C, strain CDC14, active compounds read low 0.988 | locus YGR040W, strain KSS1, active compounds read low 0.915 | locus YGR052W, strain FMP48, active compounds read low 0.983 | locus YGR092W, strain DBF2, active compounds read low 0.931 | locus YHR030C, strain SLT2, active compounds read low 0.944 | locus YHR079C, strain IRE1, active compounds read low 0.945 | locus YHR082C, strain KSP1, active compounds read low 0.94 | locus YHR205W, strain SCH9, active compounds read low 0.909 | locus YIL147C, strain SLN1, active compounds read low 0.989 | locus YJL095W, strain BCK1, active compounds read low 0.965 | locus YJL128C, strain PBS2, active compounds read low 0.948 | locus YJL157C, strain FAR1, active compounds read low 0.942 | locus YJR016C, strain ILV3, active compounds read low 0.99 | locus YJR066W, strain TOR1 (second series), active compounds read low 0.902 | locus YJR066W, strain TOR1, active compounds read low 0.982 | locus YKL048C, strain ELM1, active compounds read low 0.965 | locus YKL067W, strain YNK1, active compounds read low 0.939 | locus YKL101W, strain HSL1, active compounds read low 0.933 | locus YKL193C, strain SDS22, active compounds read low 0.975 | locus YKL203C, strain TOR2, active compounds read low 0.981 | locus YLR133W, strain CKI1, active compounds read low 0.93 | locus YLR403W, strain SFP1, active compounds read low 0.772 | locus YML070W, strain DAK1, active compounds read low 0.918 | locus YMR001C, strain CDC5, active compounds read low 0.973 | locus YMR205C, strain PFK2 (second series), active compounds read low 0.928 | locus YMR277W, strain FCP1, active compounds read low 0.975 | locus YNL006W, strain LST8, active compounds read low 0.993 | locus YNL020C, strain ARK1, active compounds read low 0.935 | locus YNL161W, strain CBK1, active compounds read low 0.991 | locus YNL183C, strain NPR1, active compounds read low 0.927 | locus YNL207W, strain RIO2, active compounds read low 0.976 | locus YNL222W, strain SSU72, active compounds read low 0.99 | locus YNL307C, strain MCK1 (second series), active compounds read low 0.944 | locus YOL078W, strain AVO1, active compounds read low 0.987 | locus YOL136C, strain PFK27, active compounds read low 0.916 | locus YOR061W, strain CKA2, active compounds read low 0.938 | locus YOR119C, strain RIO1, active compounds read low 0.988 | locus YOR231W, strain MKK1, active compounds read low 0.896 | locus YOR329C, strain SCD5, active compounds read low 0.99 | locus YPL031C, strain PHO85, active compounds read low 0.941 | locus YPL153C, strain RAD53, active compounds read low 0.934 | locus YPL204W, strain HRR25, active compounds read low 0.906 | locus YPL209C, strain IPL1, active compounds read low 0.982 | locus YPL256C, strain CLN2, active compounds read low 0.88 | locus YPR025C, strain CCL1, active compounds read low 0.986 | locus YPR106W, strain ISR1, active compounds read low 0.979 | locus YPR111W, strain DBF20, active compounds read low 0.955 | strain NNK1, active compounds read low 0.98 | strain TSCII, active compounds read low 0.992
active: locus YLR113W, strain HOG1, active compounds read low 0.855
